Active and inactive are the calls of the source.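 How the source made its calls: active means viability loss from added drug above about 55%, and viability with drug at most 40%, in both replicates (limit read from the data, passing the limit was not always enough); inconclusive means both conditions met in only one replicate; inactive means neither replicate meets both conditions.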
Experiment: MRP1 drug-resistance reversers in H69AR cells – cell-based, doxorubicin co-treatment, pilot screen (AID 601)
Details: H69AR cells + 2 uM doxorubicin, CellTiter-Glo, 72 h; at 10 µM; active compounds read high

Compound	differential viability (reversal)
O=C(OCC#CCSc1nnc(-c2ccncc2)o1)c1cccs1	-1.25% (inactive)
O=C(NCc1cccnc1)C1c2ccccc2C(=O)N1Cc1ccco1 (stereo not given)	11.6% (inactive)
CCc1nnc(NC(=O)CSc2nnc3scc(-c4ccc(C)cc4)n23)s1	-0.05% (inactive)
CC(C)(C)C(=O)Oc1cc(N)n(S(=O)(=O)c2ccccc2)n1	3.59% (inactive)
Cc1cnc(NC(=O)CSc2nc3ccccc3c(=O)[nH]2)s1	10.8% (inactive)
O=C(CCN1C(=O)c2ccccc2C1=O)OCN1C(=O)c2ccccc2C1=O	-10.6% (inactive)
CCOC(=O)CNC(=O)c1c(C)nn(-c2ccccc2)c1Cl	-0.915% (inactive)
COc1ccc(NC(=O)CN2CCN(CC(=O)Nc3cc(OC)cc(OC)c3)CC2)cc1	-5.3% (inactive)
CCCn1nc(NS(=O)(=O)c2ccccc2)c2cc3ccccc3nc21	25% (inactive)
CCOC(=O)C1=C(C)NC(C)=C(C(=O)OCC)C1c1cc(N)ccc1OC(F)F	4.41% (inactive)
CC1=C(C(=O)OCc2ccccc2)C(c2ccc(C)o2)C2=C(CCCC2=O)N1 (stereo not given)	13.5% (inactive)
O=C(Nc1ccccc1-c1ccccc1)NC1CCN(CC(=O)N2CCOCC2)CC1	7.87% (inactive)
CCN(C1CCCCC1)S(=O)(=O)c1ccc(OC)c(C)c1	15.7% (inactive)
Cc1ccccc1N(C)S(=O)(=O)c1ccc2[nH]cc(C(=O)NCC3CCCO3)c(=O)c2c1 (stereo not given)	4.24% (inactive)
COc1ccc(N2C(=O)CC(N3CCN(c4ccccc4F)CC3)C2=O)cc1 (stereo not given)	2.14% (inactive)

— PubChem BioAssay
